Results filed as inconclusive are left out. Entries that show only a call come without a potency. Active and inactive are the calls of the source. Calls come from the whole dose curve; as a rule, active = well fitted curve in the direction sought with a large enough effect; inconclusive = small, poorly fitted or top-dose-only effect, or another doubt; inactive = no such curve, though single readings can be large; an effect the other way counts as inactive or inconclusive.
Experiments:
[1] = qHTS for compounds that reverse cellular toxicity of Amyloid beta (A-beta) peptide in yeast: LOPAC Validation Assay (AID 720559); details: yeast expressing A-beta; series mostly up to 46.1 µM
Outline: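 Here, A-beta-toxic yeast grow with test compounds at 30 C for 48 hr before optical density at 600 nm is recorded; data are normalized against DMSO and the FeCl3-clioquinol control.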

[2] = qHTS for Activators of Parkin Expression: LOPAC Validation Assay (NLuc Reporter) (AID 720572); details: Parkin promoter NanoLuc reporter cells, luminescence; series mostly up to 46.1 µM
Outline: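 NLuc signal, read 10 min after reagent and following a prior FLuc read, is normalized to DMSO (0) and positive controls (100%). Cells: neuronal Parkin-promoter coincidence reporter line; compounds tested 7-point, 24 h, 37 C, 5% CO2.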

[3] = qHTS for Activators of Parkin Expression: LOPAC Validation Assay (FLuc Reporter) (AID 720573); details: Cell line, PRKN promoter firefly luciferase reporter; series mostly up to 46.1 µM
Outline: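 Readout is FLuc luminescence from neuronal reporter cells (Parkin promoter, FLuc plus NLuc) after 24 h compound exposure in dose response. Values normalized to neutral DMSO and positive-control compounds.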

SMILES	outcome [1]	Potency [2]	Potency [3]
COc1ccccc1N1CCN(CCN(C(=O)c2ccc(F)cc2)c2ccccn2)CC1	inactive	inactive	–
NC(N)=NC(N)=Nc1ccccc1	inactive	inactive	–
Cc1ccc2c(c1)C(N1CCN(C)CC1)=Nc1cccnc1N2	inactive	inactive	inactive
c1ccc2c(c1)CC(N1CCN(c3cccc4c3OCCO4)CC1)C2	inactive	inactive	–
NC(=O)CNCCC(c1ccccc1)c1ccccc1	inactive	inactive	–
C=CCn1c(=O)c2c(nc(-c3ccc(S(=O)(=O)O)cc3)n2C)n(C)c1=O	inactive	inactive	–
COc1ccc(C(=O)NCc2cccnc2)cc1C(=O)NCc1cccnc1	inactive	inactive	–
Cn1ccnc1	inactive	inactive	inactive
Nc1nc2c(cnn2CCc2ccccc2)c2nc(-c3ccco3)nn12	inactive	inactive	–
CCCN(CCc1ccccc1)C1CCc2c(O)cccc2C1 (stereo not given)	inactive	inactive	inactive
CC(=O)SC1CC2=CC(=O)CC[C@]2(C)C2CC[C@@]3(C)C(CC[C@@]34CCC(=O)O4)C12 (stereo not given in full)	inactive	–	–
COC(=O)C(C)(N)Cc1ccc(O)cc1 (stereo not given)	inactive	inactive	–
O=C(O)C1CCCNC1 (stereo not given)	inactive	inactive	inactive
Nc1ncnc2c1nc(Sc1ccc(Cl)cc1)n2[C@H]1OC2COP(=O)(O)O[C@@H]2C1O (stereo not given in full)	inactive	inactive	inactive
NCC(O)(CS(=O)(=O)O)c1ccc(Cl)cc1 (stereo not given)	inactive	inactive	inactive
O=C(O)c1ccccc1Nc1cccc(OCc2ccc3ccccc3n2)c1	inactive	inactive	inactive
COc1ccccc1N1CCN(CCCCN2C(=O)c3ccccc3C2=O)CC1	inactive	inactive	–
